Source: the supplement of paper PMC13380429

Test system: Vero E6 infected with SARS-CoV-2
Experiment: inhibition of SARS-CoV-2 cytopathic effect; higher = more antiviral protection, active = above 15
Conditions: 48 h

Measured: inhibition of SARS-CoV-2 cytopathic effect

CCC(CC)Nc1nc(C)c(-c2ccc(OC(F)(F)F)cc2OC)nc1OC
inactive: 1 nM 1.38% | 8.33 nM 3.16% | 100 nM 1.61% | 833.33 nM 0.57% | 10000 nM -0.01%

CN(C)CCOC(c1ccc(Cl)cc1)c1ccccn1 (stereo not given) [carbinoxamine]
inactive: 1 nM 1.68% | 8.33 nM 1.53% | 100 nM 1.23% | 833.33 nM 1.37% | 10000 nM -1.45%

CC1(C)CCC(C)(C)c2cc(C3(c4ccc(C(=O)O)cc4)OCCO3)ccc21
inactive: 1 nM -2.44% | 8.33 nM -2.21% | 100 nM 1% | 833.33 nM -0.7% | 10000 nM -1.37%

COc1ccc2c(c1OC)C(=O)O[C@@H]2[C@H]1c2cc3c(cc2CCN1C)OCO3 [hydrastine-(1R,9S)]
inactive: 1 nM 2.12% | 8.33 nM 0.73% | 100 nM 1.14% | 833.33 nM 1.33% | 10000 nM -0.76%

CCC1(C2=NCCN2)Cc2ccccc2O1 (stereo not given) [efaroxan]
inactive: 1 nM -0.76% | 8.33 nM -1.17% | 100 nM -0.66% | 833.33 nM -2.93% | 10000 nM -3.79%

COC(=O)[C@@H]1C[C@H](OC(C)=O)C(=O)[C@H]2[C@@]1(C)CC[C@H]1C(=O)O[C@H](c3ccoc3)C[C@]21C [salvinorin-A]
inactive: 1 nM -2.48% | 8.33 nM -1.89% | 100 nM -1.61% | 833.33 nM -0.35% | 10000 nM 0.69%

CCS(=O)(=O)N1CCC[C@@H]2CN3CCc4cc(OC)ccc4[C@@H]3C[C@@H]21
inactive: 1 nM -0.74% | 8.33 nM 1.49% | 100 nM 0.02% | 833.33 nM 5.17% | 10000 nM -0.18%
